SMILES strings stand for the structures. “And” between values parts separate entries of the source, which are not always exact repeats. Equal values may be shown once. This is part of a sample that, as a whole, favours compounds with a hit. Of some 83,000 tested, about 20% had one in any assay.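 In brief: 96-well plates, 48 h treatment, single concentration, percent growth endpoint.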 Values without a mark were called inactive. The source made the active and inactive calls. Rule for the calls: active = growth percent below 10; inactive = the rest.

40 compounds from PubChem BioAssay (NCI) can be followed below.

This assay relates to MDA-MB-468 breast. In words: NCI-60 one-dose screen, 48 h (100 = growth as untreated, 0 = no growth, -100 = all killed). The note with it: 10 µM unless noted.
For `Fc1ccc(Nc2nc3nonc3nc2Nc2ccc(I)cc2)cc1`, the growth was -14.7% (active).
As for `COc1ccc(-c2nc(SCC(C)C)nc(Nc3ccc([N+](=O)[O-])cc3)c2C#N)cc1`, the growth was 93.4%.
Take `COc1ccc(-c2cn(Cc3ccc4c(Br)cc(Br)c(O)c4n3)nn2)cc1`: the growth was 72.2%.
Regarding `Oc1[nH]c2ccccc2c1N=Nc1nnc2n1N=C(c1ccccc1)CS2`, the growth was 104%.
The value for `COC(=O)c1cnc2c(c1)Oc1ccc(Cl)cc1-c1cc(C)nn1-2` was 92%; that for `CCCCC1=C(Br)C(=O)c2ncccc2C1=O` was 84.2%.
`O=C(c1ccc(Cl)cc1Cl)N1c2ccccc2Sc2ccccc21`: the growth was 51.4%.
As for `O=C(Nc1ccc(C2=NCCCN2)cc1)c1ccc(C(=O)Nc2ccc(C3=NCCCN3)cc2)nc1`, the growth was 102%.
Take `CC(=O)OC(OC(C)=O)C1CCCO1` (stereo not given): the growth is 99.5%.
The value for `O=C(O)CCCCCN1C(=O)/C(=C/c2ccc(O)c(O)c2)SC1=S` was 103%; that for `O=c1oc2cc(OS(=O)(=O)c3ccccc3)ccc2c2c1CCCCC2` was 44.3%.
Then `N#CC(C#N)N=Nc1ccc(Cl)cc1`, with -17.6% (active); and `CCCc1nc2ccccn2c1Nc1ccc(C(=O)NO)cc1`, with 87.9%; and `COC(=O)c1ccc2c(c1)NC(=O)[C@@H]1CCCN21`, with 109%.
Take `CC1CCCC(CC(N)=O)CC1` (stereo not given): the growth is 97.9%.
Regarding `CCn1c(SCC(=O)Nc2cccc(C(=O)/C=C/c3ccc(Br)cc3)c2)nc2ccccc2c1=O`, the growth is 86.6%.
Then `Cc1nnc(Nc2ccc(NC(=O)Nc3ccc(Cl)cc3)cc2)c2ccccc12`, with 6.44% (active); and `C#C[C@]1(O)CC[C@H]2[C@@H]3CC=C4c5sc(Nc6ncccc6C)nc5CC[C@]4(C)[C@H]3CC[C@@]21C`, with -8.36% (active).
On to `O=C(/C=C/c1cccc2ccccc12)c1ccc(NC(=O)c2ccccc2CN2C(=O)c3ccccc3C2=O)cc1`, for which the growth is 51.3%.
The value for `CS(=O)(=O)Nc1cccc(-c2ccc3ncnc(Nc4ccc(F)c(Cl)c4)c3c2)c1` was -26% (active); that for `CC(C)NC(=O)OCc1c(COC(=O)NC(C)C)c(-c2ccc(Cl)cc2)n2c1CCC2` was -8.97% (active); that for `CCCOC(=O)c1ccc2c(c1)[N+](=O)C(C(=O)c1ccccc1)=C(C(F)(F)F)[N+]2=O` was -81.4% (active).
As to `COc1cccc(C(Cc2ccccc2)Nc2ccccc2)c1OC` (stereo not given), the growth was 111%.
As for `CCOC(=O)/C(C#N)=C\c1c[nH]c2ccccc12`, the growth is 97.4%.
Take `O=C(N/N=C/[C@H](O)[C@H](O)[C@H](O)CO)c1ccc(NC(=O)c2cccnc2)cc1`: the growth is 113%.
On to `CCCCC/C=C/C/C=C/CCCCCCCC1=NC(C)(C)CN1C(C)C`, for which the growth was -42.8% (active).
For the compound `CCOC(=O)NC(=S)n1oc(=O)c2ccccc21`, the growth is 106%.
With `CCCCC/C(C=C(C#N)C#N)=C/c1ccccc1`, the growth was 97.9%.
As to `CC(C)(C#N)c1cc(C(=O)Nc2cc(Nc3ncccc3-c3ncnc4nc[nH]c34)ccc2F)cc(C(F)(F)F)c1`, the growth is 90.2%.
As to `COc1ccc(C(=O)N=Nc2c(O)n(C)c3ccccc23)cc1`, the growth was 95.2%.
The value for `O=C(O)c1ccc(-n2cc(CNc3ccc(Oc4ccccc4)cc3)c(-c3ccccc3)n2)cc1` was 99.8%; that for `CN(C)c1ccc(C2CC(c3ccccc3)=NN2/C=C2\SC(=O)NC2=O)cc1` (stereo not given) was 100%.
Then `O=C(Nc1ccc([N+](=O)[O-])cc1Cl)c1cc(Cl)ccc1O`, with -21.5% (active) and -24.3% (active).
Then `CCOC(=O)c1c(NCC(=O)Nc2cccc([N+](=O)[O-])c2)sc2c1CCCC2`, with -77.2% (active); and `CCOC(=O)CNC`, with 101%.
Consider `O=C(NNC(=O)c1ccc(-n2cc(-c3ccccc3)nn2)cc1)Nc1ccccc1`, for which the growth was 109%.
For the compound `COc1cc(C(=O)/C=C/c2ccc3nc(-c4cc(F)cc(F)c4)sc3c2)cc(OC)c1OC`, the growth is 120%.
On to `Oc1ccc(CCCCCCc2ccc(O)cc2)cc1`, for which the growth was 99.5%.
Consider `COc1cc2oc(-c3cccc(NC(=O)c4cccc(Br)c4)c3)cc(=O)c2c(OC)c1OC`, for which the growth is 66.8%.
The value for `CCc1nc2ccc(Cc3ccc(C(=O)NO)cc3)cc2c(=O)n1CCc1ccccc1` was -65.1% (active).
